SMILES strings stand for the structures. In all, about 350,000 compounds went through this assay and about 9,900 (2.8%) were called active. Not shown: some 15% with an inconclusive outcome. The call rests on the fitted dose curve; in most records, active means well fitted activation curve with a large enough effect; inconclusive means small, poorly fitted or top-dose-only effect; inactive means no such curve, though single readings can be large or run the other way. Shown is part of a subset that was picked to be rich in actives. A call without a number means that no potency is given here.
Potency means the concentration at half of the fitted maximal effect.

A short description of the assay: A quantitative high throughput screen for small molecules that induce DNA re-replication in MCF 10a normal breast cells. Further: nearly all actives have a fitted effect of over 50% in size. The settings on record: MCF 10A DNA re-replication, Hoechst nuclear intensity, 48 h; series mostly up to 46.1 µM.
As to `O=C(NNC(=O)C1CCCC1)c1ccc(F)cc1`, the Potency result was “inactive”.

For `CC(=O)c1ccc(S(=O)(=O)NCCC(=O)N2CCN(c3ccccn3)CC2)cc1`, the Potency entry was “inactive”.

`Cc1cc(C)n2nc(C(=O)Nc3cccc(S(=O)(=O)N4CCOCC4)c3)nc2n1`: the Potency result was “inactive”.

As to `Cc1ccc(C(=O)NCC(c2cccs2)N(C)C)cc1S(=O)(=O)N1CCOCC1` (stereo unspecified), the Potency result is “inactive”.

Take `S=c1[nH]nc(CSCc2ccc(Cl)cc2Cl)n1-c1ccccc1`: the Potency is 20.6 µM (active).

On to `COc1cc(Cl)ccc1OCc1cc(C(=O)N2CC[C@@H]3CCCC[C@H]3C2)no1`, for which the Potency is 16.4 µM (active).

As for `COc1ccc(CNc2ncnc3ccccc23)cc1`, the Potency entry was “inactive”.

With `CCC(=O)c1cc(F)ccc1OCC(=O)Nc1ccc2c(c1)OCCO2`, the Potency entry is “inactive”.

In the case of `CCN(CC(=O)NCc1ccc(F)cc1)S(=O)(=O)c1ccc(Cl)s1`, the Potency entry is “inactive”.

For the compound `COc1cc(/C=N/NC(=O)Cc2ccccc2)cc(OC)c1OC`, the Potency result is “inactive”.

As to `CCOc1ccc2nc(N3CCCN(C(=O)Nc4ccccc4C)CC3)c(C#N)cc2c1`, the Potency was 16.4 µM (active).

With `CCCn1c(=NC(C)=O)c(C(=O)OCC)cc2c(=O)n3ccccc3nc21`, the Potency result is “inactive”.

For `CN(C(=O)CSc1cccc[n+]1[O-])C1CCCCC1`, the Potency result is “inactive”.

In the case of `O=C(CCn1c(=O)[nH]c2ccccc2c1=O)NCCCN1CCN(c2cccc(Cl)c2)CC1`, the Potency result was “inactive”.

Consider `O=C(NC1CCCCC1)c1ccc2c(=O)n(CC3CCCO3)c(=O)[nH]c2c1` (stereo unspecified), for which the Potency result was “inactive”.

As to `O=S(=O)(NCc1ccc(Cl)cc1Cl)c1cccs1`, the Potency result is “inactive”.

As to `CC(NC(=O)CN(C)S(=O)(=O)c1ccc(F)cc1)C1CC2CCC1C2` (stereo unspecified), the Potency result is “inactive”.

For `NC(=O)c1ncn([C@@H]2O[C@H](CN=C3NS(=O)(=O)c4ccccc43)[C@@H](O)[C@H]2O)n1`, the Potency result was “inactive”.

On to `Cc1cccc(C(=O)NCCCN(C)CCCNC(=O)c2cccc(C)c2)c1`, for which the Potency entry is “inactive”.

Consider `O=C(CN1CCN(C2CCS(=O)(=O)C2)CC1)N1N=C(c2ccc(Cl)cc2)CC1c1ccco1` (stereo unspecified), for which the Potency entry is “inactive”.

Turning to `c1csc(-c2nc(-c3ccncc3)no2)c1`, the Potency result is “inactive”.

For `C=CC[C@@H](CC(=O)NCCO)C(=O)N[C@H](C)COC(=O)[C@@H](CC=C)CC(=O)OC(C)(C)C`, the Potency result is “inactive”.

For the compound `CC1=CC(C)(C)Nc2ccc(OC(=O)CN3C(=O)C4CCCCC4C3=O)cc21` (stereo unspecified), the Potency is 7.31 µM (active).

For `Cc1ccccc1-c1ccc(Nc2ccc(C(=O)N3CCOCC3)cc2)nn1`, the Potency result is “inactive”.

In the case of `CN(c1ccccc1)S(=O)(=O)c1cc(C(=O)N2CCN(c3ncccn3)CC2)ccc1Cl`, the Potency is 20.6 µM (active).

On to `Cc1ccccc1C(=O)NC(=S)Nc1ccc(N2CCN(C(=O)c3ccccc3)CC2)cc1`, for which the Potency result was “inactive”.

Regarding `CC(=O)Nc1ccc(C(=O)NNC(=O)CCCCC(=O)NNC(=O)c2ccc(NC(C)=O)cc2)cc1`, the Potency result is “inactive”.

With `O=C(Cn1cnc2c(OCc3ccccc3)ncnc21)NCc1nc2ccccc2[nH]1`, the Potency result was “inactive”.

As for `O=S(=O)(NCC1CN(S(=O)(=O)c2ccc3c(c2)OCCO3)C1)c1c(F)cccc1F`, the Potency result was “inactive”.

`O=C(O)c1ccc(Cn2c(=S)[nH]c3cc(Cl)ccc3c2=O)cc1`: the Potency entry was “inactive”.

`O=C(O)C1C2C=CC(O2)C1C(=O)Nc1ccccn1` (stereo unspecified): the Potency result was “inactive”.

With `CCOC(=O)c1sc(NC(=O)CSc2nnc(-c3ccco3)o2)c(C(=O)OCC)c1C`, the Potency result is “inactive”.

For the compound `O=C(N/N=C/c1ccc([N+](=O)[O-])o1)c1cccc(S(=O)(=O)N2CCOCC2)c1`, the Potency entry was “inactive”.

Take `COC(=O)c1sc(NC(=O)COC(=O)C2CCC2)c(C(=O)OC)c1C`: the Potency entry was “inactive”.

Turning to `O=C(/C=C/c1ccccc1[N+](=O)[O-])OC1CCCCC1=O` (stereo unspecified), the Potency result is “inactive”.

With `Cc1ccc(CNC(=O)COc2ccc3c(c2)CCC3)cc1`, the Potency entry is “inactive”.

As to `C=CC[C@H](CC(=O)NCCO)C(=O)N[C@@H](COC(=O)[C@@H](CC=C)Cc1ccc(F)cc1)Cc1c[nH]c2ccccc12`, the Potency entry is “inactive”.

As to `Cc1occc1-c1nnc(SCC(=O)NC2(C#N)CCCC2)n1C`, the Potency entry is “inactive”.

Take `CC(=O)Nc1cccc(C(=O)Nc2nc(C)cs2)c1`: the Potency result was “inactive”.

On to `CCCc1cc(=O)[nH]c(SCC(=O)Nc2ccc(C(=O)Nc3ccccc3OC)cc2)n1`, for which the Potency result is “inactive”.

For the compound `CC(=O)Nc1ccc(NC(=O)COC(=O)c2ccccc2C(=O)c2ccccc2)cc1`, the Potency result is “inactive”.

As for `CC(=O)Nc1ccc(C(=O)/C=C/c2ccc[nH]2)cc1`, the Potency result is “inactive”.

As for `O=C(CNC(=O)c1n[nH]c2ccccc12)Nc1cc(Cl)ccc1Cl`, the Potency entry is “inactive”.

With `Cc1ccc(C(C[N+](=O)[O-])c2c(C)cc3ccccn23)cc1` (stereo unspecified), the Potency was 20.6 µM (active).

Consider `CCOC(=O)C1CCN(c2ncnc3c2c(-c2ccccc2)cn3-c2ccc(C)cc2)CC1`, for which the Potency result is “inactive”.

Regarding `Cn1c(N)c(C(=O)COC(=O)c2cccc(S(=O)(=O)N3CCOCC3)c2)c(=O)n(C)c1=O`, the Potency entry was “inactive”.

Turning to `CC(C)=CCc1c(O)c(CC=C(C)C)c2occ(-c3ccc(O)cc3)c(=O)c2c1O`, the Potency was 9.2 µM (active).

With `CCN1CCN(C(=O)c2ccccc2N(C)S(=O)(=O)c2ccc(C)cc2)CC1`, the Potency result was “inactive”.

Turning to `CC1CCCCC12NC(=O)N(CC(=O)N1CCN(c3ccccc3)CC1)C2=O` (stereo unspecified), the Potency result is “inactive”.

With `Cc1csc2nc(COC(=O)c3cccc(N(C)C)c3)cc(=O)n12`, the Potency result is “inactive”.

With `COC(=O)c1ccc2c(=O)n(CC3CCCO3)c(=S)[nH]c2c1` (stereo unspecified), the Potency is 23.1 µM (active).

With `CC1(C)CC(=O)C=C(c2ccc3ncccc3c2)C1`, the Potency entry was “inactive”.

As for `O=C(CSc1ncnc2sccc12)N1CCN(C(=O)c2cccs2)CC1`, the Potency result is “inactive”.

Regarding `COc1ccc(/C=C/C(=O)OCC(=O)NC2CCCCCC2)cc1OC`, the Potency entry is “inactive”.

With `Cc1cc(C)c(C=NNc2nc3c([nH]2)c(=O)n(C)c(=O)n3C)c(C)c1`, the Potency result was “inactive”.

On to `Cc1cc(C)c[n+](-c2nc3ccccc3nc2[N-]S(=O)(=O)c2cccs2)c1`, for which the Potency entry was “inactive”.

Regarding `COC(=O)[C@]1(C)N[C@H](CN(C)C(=O)c2ccc(C(C)(C)C)cc2)[C@@H]2C(=O)N(C)C(=O)[C@@H]21`, the Potency result is “inactive”.

As to `Nc1ncnc2c1ncn2[C@@H]1O[C@H](CNCc2cccn2-c2nccs2)[C@@H](O)[C@H]1O`, the Potency entry was “inactive”.

As for `Cc1ccc(OCCC(=O)Nc2ccc(S(=O)(=O)Nc3nccs3)cc2)cc1`, the Potency entry was “inactive”.

Regarding `CN(C)c1ccc(/C=N/Nc2cc(N3CCOCC3)nc(N3CCOCC3)n2)cc1`, the Potency result is “inactive”.

In the case of `CC(Nc1ccc([N+](=O)[O-])cc1[N+](=O)[O-])c1ccccc1` (stereo unspecified), the Potency result is “inactive”.

As to `CN[C@H](C(=O)NC[C@H]1O[C@@H](n2cnc3c(N)ncnc32)[C@H](O)[C@@H]1O)[C@@H](C)OCc1ccccc1`, the Potency result is “inactive”.

`Cn1c(C(=O)NCCc2ccsc2)cc2c(=O)n(C)c3ccccc3c21`: the Potency result was “inactive”.

For `N#Cc1ccccc1S(=O)(=O)N1CCN(Cc2c(O)ccc3ccccc23)CC1`, the Potency result was “inactive”.

Regarding `CCC1(C)Cc2c(sc3[nH]c(=S)n(Cc4ccccc4)c(=O)c23)CO1` (stereo unspecified), the Potency is 13 µM (active).

`Cn1nc(-c2ccccc2)c(CSc2cccc(Cl)c2)c1Cl`: the Potency is 5.17 µM (active).

For `CC(C)(C)OC(=O)NCCCCCNC(=O)c1nc[nH]c1C(=O)NCc1ccccc1`, the Potency entry was “inactive”.

Take `CN(C(=O)COC(=O)c1cc(=O)[nH]c2ccccc12)C1CCCCC1`: the Potency result was “inactive”.

Take `Fc1ccccc1COc1ccccc1CNCc1ccncc1`: the Potency was 3.26 µM (active).

On to `CCOC(=O)c1[nH]c2c(c1-c1ccccc1)C(=O)CC(c1ccc(Cl)cc1)C2` (stereo unspecified), for which the Potency entry was “inactive”.

On to `c1cncc(-c2nnc3n2C2(CCCCC2)Cc2ccccc2-3)c1`, for which the Potency entry is “inactive”.

Take `O=c1cc(N2CCCCC2)c(-c2ccccc2)nn1Cc1cccc(F)c1`: the Potency was 20.6 µM (active).

As for `COc1ccc(CCNc2nc(-c3cccc(NC(C)=O)c3)cs2)cc1OC`, the Potency entry is “inactive”.

With `CCN(c1ccccc1)S(=O)(=O)c1ccc(C(=O)Nc2ccccc2OC)cc1`, the Potency result is “inactive”.

`CC(C)c1nc2ccc(C(=O)O)cc2[nH]1`: the Potency is 11.6 µM (active).

For the compound `COc1ccccc1N1CCN(C(=O)C2Cc3ccccc3CN2C(=O)c2ccco2)CC1` (stereo unspecified), the Potency result is “inactive”.

On to `CCOC(=O)/C(=C\c1ccc([N+](=O)[O-])cc1)C(=O)c1cc(C(C)=O)c(Nc2ccccc2)s1`, for which the Potency was 1.46 µM (active).

Consider `C=CC(=O)OCCOCCOCCOCCOC(=O)C=C`, for which the Potency was 5.8 µM (active).

Regarding `O=C(OCc1cc(=O)n2ccsc2n1)C1(c2ccc(Cl)cc2)CC1`, the Potency entry was “inactive”.

For the compound `COC(=O)c1ccc(CNC(=O)Cn2cc(C)c(=O)[nH]c2=O)cc1`, the Potency entry is “inactive”.

Consider `CCOC(=O)C(=Cc1ccccc1OC)C(=O)OCC`, for which the Potency is 14.6 µM (active).

Turning to `COc1ccc(C(=O)NCc2ccc(C)cc2)cc1S(=O)(=O)N1CCCC1`, the Potency entry was “inactive”.

Take `C=CCC[C@H](Cc1ccc(F)cc1)C(=O)OC[C@H](C)NC(=O)[C@H](CC=C)CC(=O)N(CCO)Cc1ccccc1`: the Potency result was “inactive”.

As to `CCOC(=O)C1(Cc2cccc(OC)c2)CCN(C(C)COC)CC1` (stereo unspecified), the Potency result is “inactive”.

With `CCN1CCN(c2cc3nc(C)n(Cc4ccccc4)c(=O)c3cc2NC(=O)c2ccccc2F)CC1`, the Potency is 18.4 µM (active).

In the case of `CCOc1cccc(=O)c2c(C)n(CC3CCCO3)c(C)c12` (stereo unspecified), the Potency entry is “inactive”.

As for `CCN(c1ccccc1)S(=O)(=O)c1cc(C(=O)NCc2ccccn2)ccc1C`, the Potency result was “inactive”.

`O=C(CCl)NNc1nc(-c2ccccc2)c2cc(Cl)ccc2n1`: the Potency entry is “inactive”.

Consider `CC(=O)NCc1ccc(-c2csc(NC(=O)CCCc3nc4ccccc4c(=O)[nH]3)n2)cc1`, for which the Potency entry was “inactive”.

In the case of `CC(C)c1ccc2c(c1)c(SC(C)(C)C)c(CC(C)(C)C(=O)O)n2Cc1ccc(Cl)cc1`, the Potency is 2.91 µM (active).

On to `O=c1ccc2c(-c3ccccc3S(=O)(=O)O)c3ccc(O)c(O)c3oc-2c1O`, for which the Potency entry was “inactive”.

For `COc1ccc(C)cc1Nc1nc(-c2c(C)[nH]c3ccccc23)cs1`, the Potency is 18.4 µM (active).

As to `Fc1ccc(N2N=C(c3cccs3)CC2c2ccco2)c(F)c1` (stereo unspecified), the Potency was 7.31 µM (active).

For `C[n+]1cccc(C(=O)O)c1`, the Potency entry was “inactive”.

For `COC(=O)c1cnc(Nc2cc(C)ccc2OC)c2ccccc12`, the Potency entry was “inactive”.

For `CNC(=O)COC(=O)c1cc(-c2ccc(OC)cc2)nc2ccccc12`, the Potency entry is “inactive”.

Take `O=C(Nc1ccn(CCCNCc2ccc3[nH]ccc3c2)c(=O)n1)OCc1ccccc1`: the Potency result is “inactive”.

`CC(C)Oc1ccc(CCC(=O)NNC(=S)NCc2ccccc2)cc1`: the Potency result is “inactive”.

As for `O=C1c2ccccc2C(=O)N1CCC#Cc1ccc2cc(C3(O)CCCCC3)oc(=O)c2c1`, the Potency entry is “inactive”.

Turning to `O=C(COC(=O)c1ccc(O)cc1O)c1ccc2c(c1)OCCO2`, the Potency entry was “inactive”.

As for `COc1ccc(C(=O)N2CCN(c3ncccn3)CC2)cc1S(=O)(=O)N1CCOCC1`, the Potency entry was “inactive”.

The values are drawn from PubChem BioAssay AID624296 (National Center for Advancing Translational Sciences (NCATS), 2012).
